Assay outcomes from PubChem.
nsP2pro inh: blocks chikungunya virus nsP2 protease peptide cleavage. AID 1964107. 1.1% of 31,000 active. FRET peptide cleavage, nsP2pro, fluorescence 1 h. Potency, µM (doses to about 24.9 µM), for inactives: at the top dose activity change, negative = inhibition, usual class: inhibitors. Q8JUX6; further: nearly all actives have a fitted effect of over 60% in size
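Enzyme 150 nM, substrate 2.5 uM (both final); Tris-HCl 10 mM pH 8.0 + 0.01% Tween 20; cpd up to 25 uM, 7 pts; 15 min preinc., 1 h RT; fluorescence ex 525/em 598.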
nsP2 cell sec: inhibits CHIKV nsP2 protease in cells. shares compounds with nsP2pro inh. cell-based CHIKV nsP2 protease reporter assay. Potency, µM (titrated, usually from 51.1 µM), without a hit: top-dose activity change, negative = inhibition, actives largely listed as inhibitors. 10% of 450 active. AID 1964100; further: nearly all actives have a fitted effect of over 70% in size
CHIKV NSP2 FL: selectivity test for CHIKV nsP2 protease inhibitors: full-length NSP2. 39% of 410 active. Full-length CHIKV NSP2 protease enzymatic counterscreen. AID 1964101. shares compounds with nsP2pro inh. Potency, µM (titrated, usually from 50.7 µM), for the others: at the top dose activity change, negative = inhibition, hits mostly inhibitors; further: nearly all actives have a fitted effect of over 65% in size
Furin counter: inhibits human furin in a CHIKV nsP2 protease selectivity counterscreen; 6% of 410 active; AID 1964102; Potency, µM (top dose mostly 50.6 µM), for the others: at the top dose activity change, negative = inhibition, usual class: inhibitors; shares compounds with nsP2pro inh; Recombinant human furin enzymatic counterscreen, fluorogenic substrate
Target sequence (P09958 whole entry, looked up): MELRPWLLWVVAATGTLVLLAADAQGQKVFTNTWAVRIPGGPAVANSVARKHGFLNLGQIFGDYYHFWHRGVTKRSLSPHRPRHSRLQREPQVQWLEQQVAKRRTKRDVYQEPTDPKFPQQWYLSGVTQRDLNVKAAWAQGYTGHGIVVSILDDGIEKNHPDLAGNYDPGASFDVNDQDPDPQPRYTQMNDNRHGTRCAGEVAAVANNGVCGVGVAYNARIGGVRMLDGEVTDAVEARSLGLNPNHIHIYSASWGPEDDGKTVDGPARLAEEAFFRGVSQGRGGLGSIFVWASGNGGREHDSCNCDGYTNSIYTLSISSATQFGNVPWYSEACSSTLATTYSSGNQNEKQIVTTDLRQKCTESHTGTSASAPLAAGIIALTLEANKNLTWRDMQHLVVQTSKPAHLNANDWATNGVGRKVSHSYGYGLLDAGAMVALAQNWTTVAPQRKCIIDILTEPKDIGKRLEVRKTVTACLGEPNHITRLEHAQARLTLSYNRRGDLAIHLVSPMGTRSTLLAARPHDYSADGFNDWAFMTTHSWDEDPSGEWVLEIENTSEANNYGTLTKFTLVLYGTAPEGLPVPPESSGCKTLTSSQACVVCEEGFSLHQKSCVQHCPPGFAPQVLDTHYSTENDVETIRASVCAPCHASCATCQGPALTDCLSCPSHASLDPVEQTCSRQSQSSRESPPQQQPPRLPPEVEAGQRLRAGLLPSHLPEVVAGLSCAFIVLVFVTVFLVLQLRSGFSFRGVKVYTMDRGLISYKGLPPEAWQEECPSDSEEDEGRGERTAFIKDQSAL
NS23 peptide cs: nsP2pro inhibition on native NS2/3 peptide substrate. 34% of 410 active. Potency, µM (top dose mostly 51 µM), for the others: at the top dose activity change, negative = inhibition, most hits filed as inhibitors. shares compounds with nsP2pro inh. AID 1964103. Purified CHIKV nsP2 protease, endogenous NS2/3 peptide cleavage; further: nearly all actives have a fitted effect of over 55% in size
Papain cs: selectivity counter-screen for CHIKV nsP2 protease inhibitors: papain. shares compounds with nsP2pro inh. purified papain protease activity, enzymatic inhibition. Potency, µM (doses to about 51 µM), for inactives: at the highest dose activity change, negative = inhibition, hits mostly inhibitors. 5% of 410 active
nsP2pro conf qHTS: confirmation of CHIKV nsP2 protease inhibitors | shares compounds with nsP2pro inh | CHIKV nsP2 protease enzymatic activity, qHTS | Potency, µM (doses to about 25.5 µM), for inactives: at the highest dose activity change, negative = inhibition, hits mostly inhibitors | 43% of 410 active | AID 1964105; further: nearly all actives have a fitted effect of over 75% in size
HCV NS3 counter: selectivity counter-screen for CHIKV nsP2 protease inhibitors: HCV NS3/4A. shares compounds with nsP2pro inh. HCV NS3/4A protease biochemical counterscreen. Potency, µM (top dose mostly 50.9 µM), hits mostly inhibitors. 20% of 410 active; further: nearly all actives have a fitted effect of over 55% in size
Starred values were filed as active, the others as inactive; i = inactive; ? = inconclusive; ! = not active in a repeat; [ ] = dose if it differs, or a comment. The full list was thinned out, with hits kept by preference. The call rests on the fitted dose curve. On the % scale 0 is the no-effect control and ±100 the full control effect; potency means the concentration at half of the fitted maximal effect.

SMILES	nsP2pro inh	others
COc1cc(C)c2c(c1C)C[C@H](C(C)C(=O)NCc1ccco1)CC2 (stereo partly drawn)	7.94µM*	nsP2 cell sec=-13.6%
CC(C)N1CCN(C(=O)CC2=C3CCCCC3NC2=O)CC1 (stereo not drawn)	3.7%
COc1ccc(C(=O)Nc2nc(-c3ccccc3)cs2)c(NS(=O)(=O)c2ccc(C)cc2)c1	-2.2%
COc1ccc(N(C)C(=O)c2c(C)oc3c2CN(Cc2ccc(F)cc2)CC3)cc1	-29.9%
Cc1ccc(S(=O)(=O)Nc2ccccc2C(=O)Nc2nc(-c3ccccc3)c(Br)s2)cc1	1.3%
CC1=C2C[C@@]3(C)[C@@H](CCC[C@@H]3C)C[C@@]2(O)OC1=O	-27.5%
CSc1nc2c(c(=O)[nH]1)C(c1cccc(F)c1F)CC(=O)N2 (stereo not drawn)	-26.9%
CCC(c1ccccc1)c1c(O)c2ccccc2oc1=O (stereo not drawn)	-5.6%
Cc1cc(C(=O)N2CCc3ncnc(N4CCOCC4)c3CC2)n(C)n1	-3.2%
NC(=O)N/N=C/c1ccc([N+](=O)[O-])o1	-26.0%
CC(C)CCN1CCC2(COc3ccccc3C(=O)N2)C1 (stereo not drawn)	-2.9%[39.2 µM]
NNc1ccc(NC(=O)c2cccs2)cn1	i
CCOc1ccc(NC(=O)Cn2cc(C(=O)c3ccc(CC)cc3)c(=O)c3cc4c(cc32)OCO4)cc1	-15.8%
N#Cc1ccc(-c2ccc(C3Nc4ccccc4C(=O)N3O)o2)cc1 (stereo not drawn)	10µM*	nsP2 cell sec=23.1µM*;CHIKV NSP2 FL=0.0%;Furin counter=-14.5%;NS23 peptide cs=-11.0%;Papain cs=-16.8%;nsP2pro conf qHTS=?;HCV NS3 counter=i
C=C1C(=O)OC2C1C(O)CC1(C)C(O)CCC(C=O)C21 (stereo not drawn)	?	nsP2 cell sec=-5.9%;CHIKV NSP2 FL=-11.1%;Furin counter=-2.2%;NS23 peptide cs=-18.0%;Papain cs=-10.8%;nsP2pro conf qHTS=-24.0%;HCV NS3 counter=i
CC(C)(C)c1cc(O)c(CN)c(C(C)(C)C)c1	-6.4%
CCN1CCC(N(Cc2ccc3c(c2)OCO3)C(=O)Nc2ccccc2OC)CC1	-6.6%
Cc1cccc(-c2noc([C@@H]3Cc4nc[nH]c4CN3C(=O)c3ccc(-c4ccccc4)cc3)n2)c1	i
CC[C@@H]1CCN[C@H](C(=O)N[C@@H]([C@H]2O[C@H](SC)[C@H](O)[C@@H](O)[C@H]2O)[C@H](C)Cl)C1	-6.4%
O=C(O)Cc1ccc(O)c(O)c1	?	nsP2 cell sec=-3.4%;CHIKV NSP2 FL=-23.0%;Furin counter=-4.9%;NS23 peptide cs=?;Papain cs=-6.5%;nsP2pro conf qHTS=8.96µM*;HCV NS3 counter=8.19µM*
CC(=O)c1ccc(N2CCN(S(=O)(=O)c3ccc4c(c3)oc(=O)n4C)CC2)cc1	-5.0%
O=C1c2ccccc2C(=O)N1Cc1ccccc1	-5.3%
Nc1c(Br)cc(Br)cc1CNC1CCC(O)CC1 (stereo not drawn)	7.1%
O=C(Nc1ccc(OC(F)(F)F)cc1)c1cc(-c2ccc(Cl)cc2)on1	-15.3%
COc1cc(CO)ccc1O[C@@H]1O[C@H](CO)[C@@H](O)[C@H](O)[C@H]1O	-1.1%
SMILES	nsP2pro inh	others
CCN(CC)Cc1ccc(C(=O)N(CCc2ccccc2OC)[C@@H]2CCNC2)cc1	?	nsP2 cell sec=12.0%[17.6 µM];CHIKV NSP2 FL=6.34µM*;Furin counter=-9.4%;NS23 peptide cs=-40.2%[17.2 µM];Papain cs=-20.0%[17.2 µM];nsP2pro conf qHTS=?;HCV NS3 counter=?
CN(CC(=O)N1CCC(CCOc2ccc(F)cc2)C1)S(=O)(=O)c1ccc2c(c1)oc(=O)n2C (stereo not drawn)	-11.1%
Cn1cc(-c2cnc(Nc3cccnc3)c3c2CCO3)cn1	8.91µM*
C#CC(=O)N(c1ccc(OC)cc1OC)C(C(=O)NCC(=O)OCC)c1cccs1 (stereo not drawn)	0.624µM*	nsP2 cell sec=-17.4%;CHIKV NSP2 FL=1.3µM*;Furin counter=-5.2%;NS23 peptide cs=2.91µM*;Papain cs=-8.4%;nsP2pro conf qHTS=0.798µM*;HCV NS3 counter=i
Cn1ncc2c(N3CCN(S(N)(=O)=O)CC3)nc(C3CCCC3)nc21	i
COc1ccccc1NC(=O)Nc1ccc2ccccc2c1	43.5%
CN1CCN(c2ccc(NC(=O)c3cccs3)cn2)CC1	-10.1%
COCCCn1c(=O)c(C(=O)NC2CC2)nc2cccnc21	-5.4%[39.2 µM]
Cc1ccc(S(=O)(=O)c2ccc([N+](=O)[O-])o2)cc1	0.556µM*	nsP2 cell sec=?;CHIKV NSP2 FL=1.46µM*;Furin counter=-10.9%;NS23 peptide cs=4.61µM*;Papain cs=?;nsP2pro conf qHTS=0.565µM*;HCV NS3 counter=i
CC[C@H](C)[C@@H]([C@@H](CC(=O)N1CCC[C@H]1[C@H](OC)[C@@H](C)C(=O)NCCc1ccccc1)OC)N(C)C(=O)[C@@H](NC(=O)[C@H](C(C)C)N(C)C)C(C)C	-3.6%
O=C(Nc1cnc(N2CCN(c3ccccc3)CC2)c(C(=O)O)c1)c1cccs1	2.51µM*	nsP2 cell sec=-0.5%;CHIKV NSP2 FL=2.06µM*;Furin counter=?;NS23 peptide cs=6.51µM*;Papain cs=-12.3%;nsP2pro conf qHTS=5.65µM*;HCV NS3 counter=2.91µM*
Cc1ccc(S(=O)(=O)Nc2cnccc2C(=O)Nc2nc(-c3ccccc3Cl)cs2)cc1	i
COc1ccc(Cl)c(Nc2ncnc3cc(OCC4CCN(C)CC4)c(OC)cc23)c1	-0.3%
O=C(O)c1cccc(-n2cccc2/C=C2/C(=O)N(Cc3ccc(F)cc3)C(=O)N2Cc2ccc(F)cc2)c1	i
CC(C)OC(=O)[C@H](C)N[P@@](=O)(OC[C@H]1O[C@@H](n2ccc(=O)[nH]c2=O)[C@](C)(F)[C@@H]1O)Oc1ccccc1	-7.1%
C/C=C/C=C/C=C/C(=O)O[C@@H]1C=C(CO)[C@](O)(CO)[C@@]2(C)CCCC(C)(C)[C@H]12	-19.3%
O=C(NC1CCCc2c1cnn2CCO)c1ccccn1 (stereo not drawn)	i
CN(CCN1CCC(OC(=O)Nc2ccccc2-c2ccccc2)CC1)C(=O)c1ccc(CN2CCC(C(N)=O)CC2)cc1	1.3%
Nc1ccc(-c2ccc(NC(=O)c3cccs3)cn2)cc1	4.7%
Cc1cc(C)nc(NC(=S)N2CCN(c3ccc(F)c(Cl)c3)CC2)c1	-14.5%
C#CCOc1cccc(-c2nnc3n2N=C(c2ccc(OC)c(OCC(C)=O)c2)CS3)c1	i
